Results on 24 compounds are retold here after the supplement of paper PMC10127200.

Counter-ions that a name gives are not always drawn.

Common to all, as to assay: Euclidean distance of Cell Painting phenotypic profile (signed KS, 77 features) to DMSO centroid (dimensionless distance); 5 or 10 uM (library dependent); higher = stronger phenotypic change vs DMSO (phenoactivity)
Conditions in all cases: 48 h

The subject of one assay is 786-O. The method, boiled down:
(§1)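 Stained cells were imaged confocally at 20X with 9 fields per well, after 48 h of exposure to library compounds at 10 or 5 uM (set by library; 0.1% DMSO final). The cells were five cancer lines and a healthy fibroblast line. From the images, Harmony extracted 77 features, each expressed as a signed Kolmogorov-Smirnov statistic relative to same-plate vehicle wells. Phenoactivity is measured as Euclidean distance to the median vehicle profile, using plate-position-corrected, correlation-weighted profiles averaged across replicates at the top dose.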

The next assay has as its system A549. The method, boiled down:
as §1

A further assay has as its system DU145. A digest of the protocol: as §1
The test system of another assay is FB. A digest of the protocol: as §1
The subject of another assay is HEPG2. A digest of the protocol: as §1
The test system of a further assay is OVCAR4. The method, boiled down: as §1

As for `C[n+]1c2ccccc2nc2ccccc21` [Phenazine methosulfate], the Euclidean distance with 786-O is 5.13; with A549 it was 2.82; in the assay with DU145, 4.95; with FB, 4.99; with HEPG2, 3.66; with OVCAR4, 2.78.
For `O=C(O)c1cccc(-c2noc(-c3ccccc3F)n2)c1` [Ataluren (PTC124)], the Euclidean distance in the assay with 786-O stood at 1.05; in the assay on A549, 0.791; in the assay on DU145, 1.17; in the assay with FB it was 1.13; in the assay on HEPG2, 0.816; in the assay with OVCAR4 it was 1.51.
Take `O=C(O)Cc1ccc(-c2ccccc2)cc1` [4-Biphenylacetic acid]: the Euclidean distance in the assay with 786-O came to 1.14; with A549 it was 1.09; in the assay on DU145, 1.65; in the assay on FB, 1.66; with HEPG2, 0.638; in the assay on OVCAR4, 1.62.
Regarding `CCCCCCCCc1ccc(CCC(N)(CO)CO)cc1` [Fingolimod], the Euclidean distance in the assay on 786-O amounted to 5.32; in the assay on A549, 4; in the assay on DU145, 5.79; in the assay on FB, 2.18; with HEPG2, 5.29; in the assay with OVCAR4, 4.16.
Take `COc1ccc(CN2CCN(C(c3ccc(F)cc3)c3ccc(F)cc3)CC2)c(OC)c1OC` [Lomerizine HCl]: the Euclidean distance in the assay on 786-O was determined as 0.896; in the assay on A549, 1.09; with DU145, 0.808; in the assay on FB, 1.17; with HEPG2 it was 1.31; in the assay on OVCAR4, 0.83.
As for `Nc1ccc2cc3ccc(N)cc3nc2c1` [Proflavine], the Euclidean distance in the assay on 786-O came to 3.98; with A549 it was 3.75; in the assay with DU145 it was 4; in the assay with FB it was 4.15; in the assay on HEPG2 it was 4.17; with OVCAR4 it was 4.45.
On to `OC[C@@H](O)[C@@H](O)[C@H](O)[C@@H](O)CO` [Sorbitol], for which the Euclidean distance was determined as 1.36 in the assay with 786-O; 0.586 with A549; 0.79 with DU145; 0.737 with FB; 0.791 in the assay with HEPG2; 1.21 in the assay with OVCAR4.
For the compound `O=C(/C=C\n1cnc(-c2cc(C(F)(F)F)cc(C(F)(F)F)c2)n1)NNc1cnccn1`, the Euclidean distance with 786-O stood at 2.36; with A549 it was 3.91; in the assay with DU145, 2.72; in the assay with FB it was 3.85; with HEPG2 it was 2.34; with OVCAR4 it was 3.83.
For the compound `Cc1ccc(S(=O)(=O)n2c(N)nc3ccccc32)cc1` [ML130 (Nodinitib-1)], the Euclidean distance turned out to be 0.771 with 786-O; 1.13 with A549; 0.862 in the assay with DU145; 0.77 with FB; 1.18 with HEPG2; 0.774 in the assay on OVCAR4.
On to `Oc1c(I)cc(I)c2cccnc12` [Diiodohydroxyquinoline], for which the Euclidean distance in the assay on 786-O turned out to be 1.24; in the assay with A549, 1.68; in the assay on DU145, 0.746; in the assay with FB it was 1.01; in the assay with HEPG2, 0.677; in the assay on OVCAR4, 1.2.
For `CCOC(=O)[C@H]1O[C@@H]1C(=O)N[C@@H](CC(C)C)C(=O)NCCC(C)C` [Aloxistatin], the Euclidean distance in the assay on 786-O turned out to be 0.731; with A549 it was 2.18; with DU145, 1.26; with FB, 1.17; with HEPG2, 0.539; with OVCAR4 it was 0.987.
As for `CC(C)(C)c1cc(/C=C(\C#N)C(N)=S)cc(C(C)(C)C)c1O` [Tyrphostin AG 879], the Euclidean distance turned out to be 1.54 in the assay with 786-O; 1.46 with A549; 0.926 in the assay with DU145; 0.967 in the assay with FB; 0.81 with HEPG2; 1.01 in the assay on OVCAR4.
`CC1(C)S[C@@H]2[C@H](NC(=O)C(c3ccccc3)S(=O)(=O)O)C(=O)N2[C@H]1C(=O)O` (some centres undefined) [Sulbenicillin Sodium]: the Euclidean distance stood at 0.75 with 786-O; 0.447 with A549; 1.14 with DU145; 1.28 in the assay on FB; 0.601 in the assay with HEPG2; 1.09 in the assay on OVCAR4.
With `CC[C@H](C)[C@H](NC(=O)[C@H](Cc1ccc(O)cc1)NC(=O)[C@@H](NC(=O)[C@H](CCCN=C(N)N)NC(=O)[C@@H](N)CC(=O)O)C(C)C)C(=O)N[C@@H](Cc1cnc[nH]1)C(=O)N1CCC[C@H]1C(=O)N[C@@H](Cc1ccccc1)C(=O)O` [Angiotensin II human Acetate], the Euclidean distance in the assay with 786-O was found to be 1.66; in the assay on A549, 0.986; with DU145, 0.817; in the assay with FB it was 1.24; in the assay with HEPG2 it was 0.532; in the assay on OVCAR4 it was 0.985.
Turning to `CN(CCCCCCCCCCN(C)C(=O)Oc1cccc([N+](C)(C)C)c1)C(=O)Oc1cccc([N+](C)(C)C)c1` [Demecarium Bromide], the Euclidean distance with 786-O stood at 0.786; in the assay on A549, 0.898; in the assay with DU145, 0.6; in the assay with FB it was 1.07; with HEPG2, 1.17; in the assay with OVCAR4, 1.24.
Take `CC1(C)O[C@@H]2C[C@H]3[C@@H]4CCC5=CC(=O)CC[C@]5(C)[C@@]4(F)[C@@H](O)C[C@]3(C)[C@]2(C(=O)CCl)O1` [Halcinonide]: the Euclidean distance with 786-O was 1.46; in the assay with A549 it was 2.25; with DU145, 2.18; in the assay on FB, 2; in the assay on HEPG2 it was 0.493; in the assay on OVCAR4, 1.78.
Take `Cc1nc(Nc2ccc(F)cc2)nc(N2CCc3ccccc3C2C)c1C` (centres undefined) [Revaprazan Hydrochloride]: the Euclidean distance turned out to be 1.38 in the assay on 786-O; 1.19 in the assay on A549; 1.06 in the assay on DU145; 1.28 with FB; 1.21 with HEPG2; 1.13 in the assay on OVCAR4.
With `CN1CCC(=C2c3ccccc3CC(=O)c3sccc32)CC1` [Ketotifen Fumarate], the Euclidean distance with 786-O was determined as 0.851; in the assay with A549 it was 0.639; in the assay on DU145, 0.639; in the assay on FB, 1.17; in the assay with HEPG2, 0.589; in the assay with OVCAR4, 1.2.
For `CO[C@H]1C[C@@H]2CC[C@@H](C)[C@@](O)(O2)C(=O)C(=O)N2CCCC[C@H]2C(=O)O[C@H]([C@H](C)C[C@@H]2CC[C@@H](OC(=O)C(C)(CO)CO)[C@H](OC)C2)CC(=O)[C@H](C)/C=C(\C)[C@@H](O)[C@@H](OC)C(=O)[C@H](C)C[C@H](C)/C=C/C=C/C=C/1C`, the Euclidean distance in the assay on 786-O is 3.03; in the assay with A549, 1.74; with DU145, 1.55; with FB, 2.95; in the assay on HEPG2, 1.69; with OVCAR4, 2.08.
In the case of `C[C@H]1COC2(CCN(c3nc(=O)c4cc(C(F)(F)F)cc([N+](=O)[O-])c4s3)CC2)O1` (racemic) [BTZ043 Racemate], the Euclidean distance stood at 1.5 with 786-O; 0.656 with A549; 1.01 with DU145; 1.47 with FB; 0.565 with HEPG2; 0.748 with OVCAR4.
Turning to `COc1cc2nc(N3CCN(C(=O)C4CCCO4)CC3)nc(N)c2cc1OC` (centres undefined) [Terazosin HCl Dihydrate], the Euclidean distance in the assay with 786-O came out at 1.02; in the assay on A549, 0.591; with DU145, 1.34; in the assay with FB it was 1.07; in the assay on HEPG2, 1.69; in the assay with OVCAR4, 1.43.
In the case of `C=CC(=O)N1CCC(CNc2ncnc(N)c2-c2ccc(Oc3ccccc3)cc2)CC1` [Evobrutinib], the Euclidean distance with 786-O amounted to 0.935; with A549, 0.683; with DU145, 2.24; in the assay with FB it was 0.97; in the assay on HEPG2, 0.714; with OVCAR4 it was 0.874.
`CN(C)CCCN1c2ccccc2Sc2ccccc21` [Promazine hydrochloride]: the Euclidean distance in the assay with 786-O turned out to be 1.46; with A549 it was 0.965; in the assay on DU145 it was 2.09; with FB, 1.9; with HEPG2, 2.01; in the assay with OVCAR4, 1.58.
With `Cn1c(=O)cc(N2CCC[C@@H](N)C2)n(Cc2cc(F)ccc2C#N)c1=O` [Trelagliptin succinate], the Euclidean distance amounted to 0.808 with 786-O; 1.21 in the assay with A549; 1.04 with DU145; 1.06 in the assay with FB; 0.54 with HEPG2; 1.49 with OVCAR4.
